Data on 93 compounds can be found in PubChem BioAssay AID504577 (NMMLSC, 2011).

The structures appear in SMILES notation. Out of some 350,000 compounds screened, about 1,300 (0.37%) were called active. The sample holds actives, similar compounds and a random draw of the others, so the mix is not that of the screen. Rule as the data show it: active = response mostly above about 7.3% (no sharp cut-off); inactive = mostly below about 5.4%.

The test can be described thus: regulators of yeast V-ATPase proton pumping, primary screen, pHLuorin cytosolic pH fluorescence (AID 504577). Also: actives read high. The following applies: S. cerevisiae, at 10 µM, stronger effect = higher value.
With `COc1ccc(Cc2nnc(NC(=O)c3cc(OC)c(OC)c(OC)c3)s2)cc1OC`, the response is -0.03% (inactive).
Then `O=C1OCC2=C1C(c1ccccc1)CC(=O)N2c1cccc(F)c1` (stereo not drawn), with 18.5% (active); and `Cc1c(Cl)cccc1NC(=O)[C@@]1(CC(=O)O)CC(/C=C/c2ccccc2)=NO1`, with -1.98% (inactive).
Then `C/C(N)=C(/C#N)C(=O)COC(=O)c1cc(-c2ccc(C)cc2)nc2ccccc12`, with 2.77% (inactive); and `O=C(c1ccc(=O)oc1)N1CCC(C(O)(c2ccccc2)c2ccccc2)CC1`, with 2.64% (inactive).
Then `CC(C)CCN1C(=O)c2ccc(C(=O)Nc3cccc(S(N)(=O)=O)c3)cc2C1=O`, with 14.3% (active); and `CC(C)(C)c1cnnn1-c1ccc([N+](=O)[O-])cc1`, with 1.62% (inactive).
`Cc1cc(CO)nn1-c1ccc([N+](=O)[O-])cc1`: the response was 15.4% (active).
With `CCSC1=NCCN1C(=O)c1ccc(S(=O)(=O)N(CC)CC)cc1` the figure was 2.02% (inactive).
Then `CCN(CC)CCN(C(=O)c1cccc([N+](=O)[O-])c1)c1nc2ccc(OC)cc2s1`, with -1.21% (inactive); and `Cc1cc(=O)[nH]c(SCC(N)=O)c1C#N`, with 23.4% (active); and `CN(CC(=O)N1CCN(c2ccccc2)CC1)S(=O)(=O)c1cccs1`, with -1.07% (inactive).
Take `CCCC[C@@H]1CN=C(N)N1CCCC`: the response is -0.58% (inactive).
With `Nn1c(SCc2ccccc2)nnc1C1CCCCC1` the figure was -2.46% (inactive); with `Cc1ccccc1NC(=O)N1CCCC1C(=O)NCc1ccccc1` (stereo not drawn), -1.65% (inactive).
As for `O=C(c1ccc(Cn2cc([N+](=O)[O-])cn2)o1)N1CCCC1`, the response was -2.73% (inactive).
With `CC1=NN(c2ccc(Cl)c(C(=O)O)c2)C(=O)/C1=C/c1ccc(-c2ccccc2[N+](=O)[O-])o1` the figure was 240% (active); with `COc1ccc(C(CNC(=O)c2ccc(OCc3cscn3)cc2)N2CCCC2)cc1` (stereo not drawn), 2.42% (inactive).
With `CC(=O)C1=C(C)NC(=O)NC1c1cc(Br)ccc1OCC#N` (stereo not drawn) the figure was 1.72% (inactive).
Then `C/C(=C/C(=O)N1CCN(C)CC1)C(=O)O`, with -2.99% (inactive); and `O=C(O)c1ccc(-n2cccc2)cc1O`, with -0.56% (inactive).
For the compound `Cc1ccc2nc(-c3ccncc3)cc(C(=O)Nc3ccc(OC(F)F)cc3)c2c1`, the response was 11.1% (active).
Then `COc1ccc2nc(N3CCN(C(=O)c4ccc([N+](=O)[O-])o4)CC3)sc2c1`, with 27.1% (active).
With `CCOc1ccc(-n2c(SCC(=O)Nc3cc(C(=O)O)ccc3Cl)nc3ccccc3c2=O)cc1` the figure was 2.47% (inactive).
Take `O=C(OCCN1C(=O)c2ccccc2C1=O)Oc1ccccc1`: the response was -2.47% (inactive).
Then `NS(=O)(=O)c1ccc(CCNC(=O)c2ccc([N+](=O)[O-])cc2[N+](=O)[O-])cc1`, with 0.09% (inactive); and `CCOC(=O)c1c(-c2ccc(-c3ccccc3)cc2)csc1NC(=O)CCC(=O)O`, with -1.32% (inactive).
Then `Cc1nnsc1C(=O)N/N=C/c1cccc(C(F)(F)F)c1`, with 3.26% (inactive); and `CC(C)c1ccc(OCC(O)CN2CCN(c3ccccn3)CC2)cc1` (stereo not drawn), with 1.79% (inactive).
Then `O=C(C1=C[C@H](C2CC2)C[C@H](OCc2ccc(CO)cc2)O1)N1CCN(Cc2ccccc2)CC1`, with 10.9% (active).
`CCCc1cc(=O)oc2cc(OCC(=O)Nc3ccc(CN4CCOCC4)cc3)c(Cl)cc12`: the response is -2.48% (inactive).
With `O=C1CC(c2ccccc2)C(=O)N1c1cccc(O)c1` (stereo not drawn) the figure was -0.89% (inactive); with `OC1CN=C2Sc3ccccc3N2C1` (stereo not drawn), 3.08% (inactive); with `O=C(CCCN1C(=O)c2ccccc2C1=O)Oc1ccc(Cl)cc1`, 8.16% (inactive).
Turning to `Cc1ccc(S(=O)(=O)/N=C(/Nc2ccc3[nH]c(=O)[nH]c3c2)c2ccccc2)cc1`, the response was -2.11% (inactive).
For the compound `CN(C)S(=O)(=O)c1cc(C(=O)Nc2ccn(C)n2)c(Cl)cc1Cl`, the response was -0.21% (inactive).
Then `CCN(CC)CC(=O)Nc1nn(-c2ccccc2)nc1C(N)=O`, with 6.52% (inactive); and `Cc1ccc2c(cnn2C(=O)CCC(=O)NC2CCCC2)c1`, with 16.8% (active); and `C=C(C)CNc1cc(S(=O)(=O)N2CCOCC2)ccc1Oc1ccccc1`, with 1.92% (inactive).
Then `Cc1cccc2c1cnn2C(=O)CCC(=O)NC1CCCCC1`, with -0.13% (inactive); and `OCC(O)CN(c1ccccc1)c1ccccc1` (stereo not drawn), with 1.73% (inactive).
Then `COc1ccccc1CNC(=O)COC(=O)c1cccs1`, with -4.49% (inactive); and `CCN(CC(=O)Nc1c(F)cccc1F)C(=O)c1ccc(-c2ccc(C(C)=O)cc2)o1`, with 0.89% (inactive); and `CCOC(=O)C1(Cc2ccc(O)cc2)NC(c2ccccc2F)C2C(=O)N(C)C(=O)C21` (stereo not drawn), with 16.1% (active).
For `COc1ccc(CCN2C(=O)N(c3ccc(OC)cc3)C(=O)C2CC(=O)Nc2ccc(OC)cc2)cc1` (stereo not drawn), the response was 9.93% (active).
Then `CC(=O)c1ccc(Cc2ncc(C(F)(F)F)cc2Cl)s1`, with -0.37% (inactive).
With `CN1CCNC(=O)C1CC(=O)NCCC1=CCCCC1` (stereo not drawn) the figure was 1.15% (inactive); with `O=C(CC(n1cncn1)C(Cl)(Cl)Cl)c1ccc([N+](=O)[O-])cc1` (stereo not drawn), 4.51% (inactive); with `CN1CCN(S(=O)(=O)c2cccc(C(=O)Nc3cccc(S(N)(=O)=O)c3)c2)CC1`, 0.8% (inactive).
Consider `C=CCOC(=O)N1CCC2CC1c1cc(-c3ccc(OC)cc3)ccc12` (stereo not drawn), for which the response was -1.16% (inactive).
Then `NC(CSC1(c2ccccc2)c2ccccc2-c2ccccc21)C(=O)O` (stereo not drawn), with -2.21% (inactive).
Then `COc1ccc(/C=N/NC(=O)c2cccc(C(F)(F)F)c2)cc1`, with 13.1% (active); and `Cc1ccc(-n2nc(C)c(/C=N/NC(=O)c3cccs3)c2Cl)cc1`, with 1.32% (inactive).
With `Cc1ccc(C2=NN(C)c3nc4ccccc4n3C2)cc1` the figure was 0.17% (inactive); with `Cc1sc2ncnc(N3CCC(C(=O)Nc4nc5ccc(Cl)cc5s4)CC3)c2c1C`, 0.27% (inactive).
For `O=C(COc1cc2oc(=O)c3c(c2cc1Cl)CCC3)NCCCN1CCOCC1`, the response is 9.9% (active).
Consider `CCc1nnc(NC(=O)c2cccc(S(=O)(=O)N(C)c3ccc(OC)cc3)c2)s1`, for which the response is 3.85% (inactive).
Regarding `CCC(C)NC(=O)c1ccc(NC(=O)CC2SC(N3CCCCC3)=NC2=O)cc1` (stereo not drawn), the response was 1.4% (inactive).
Then `COCCN1C2=C(COC(C)(C)C2)C(=S)NC1c1ccccc1` (stereo not drawn), with 1.2% (inactive); and `COC(=O)c1c(NC(=O)COc2ccc(Cl)cc2Cl)sc2c1CC(C)(C)NC2(C)C`, with 4.61% (inactive).
Then `Cc1ccc(NC(=O)NC(=O)c2ccccc2)cc1F`, with -0.67% (inactive); and `Cc1cc(C(=O)NC2CCN(Cc3ccccc3)CC2)n[nH]1`, with 4.4% (inactive); and `O=C1c2ccccc2C(=O)N1CCCCCCN1C(=O)c2ccccc2C1=O`, with 9.59% (active).
Take `Cc1csc(NC(=O)c2ccc(-c3ccc(Cl)cc3Cl)o2)n1`: the response was -2.59% (inactive).
With `COC(=O)c1sc2[nH]c(=S)n(N)c(=O)c2c1C` the figure was -1.69% (inactive); with `O=C(Nc1ccncc1)c1cc(-c2ccccn2)nc2ccc(Br)cc12`, 0.9% (inactive); with `O=C(NCC1CCCCC1)c1cc(S(=O)(=O)N2CCCCC2)ccc1N1CCOCC1`, 11.1% (active).
Then `COc1cc(C2c3cc4c(cc3C(O)C3COC(=O)C23)OCO4)cc(OC)c1OC` (stereo not drawn), with 1.36% (inactive); and `Cc1nc2ccccc2c(=O)n1-c1ccc(F)c(NC(=O)c2cccs2)c1`, with -7.41% (inactive).
Then `Cn1c(N)c(C(=O)COC(=O)C23CC4CC(CC(C4)C2)C3)c(=O)n(C)c1=O`, with -2.17% (inactive).
Consider `CCOc1ccccc1NC(=O)C1CCN(S(=O)(=O)c2c(C)nn(C)c2C)CC1`, for which the response was -3.78% (inactive).
Then `CCc1ccc(CNC(=O)CCc2nc(-c3cccs3)no2)cc1`, with 10.8% (active); and `COc1ccc(N2C(=O)C(CC(=O)Nc3ccc(F)cc3)N(CCc3cccs3)C2=O)cc1` (stereo not drawn), with -0.54% (inactive); and `COc1ccccc1C(=O)N1C(CC(=O)Nc2ccccc2C)C(=O)NC2CCCCC21` (stereo not drawn), with 9.51% (inactive).
In the case of `CC(C)(C)OC(=O)N1CCC(C(=O)NNC(=O)c2ccc(Cl)cc2Cl)CC1`, the response was 1.22% (inactive).
For `CCN1CCC2(CC1)N=C(c1ccc(F)cc1)C(=S)N2C(=O)c1ccc(C)cc1`, the response is -0.32% (inactive).
For the compound `O=C(O)CC12CC3CC(C1)CC(n1ncc(NCc4ccc(F)cc4)c(Cl)c1=O)(C3)C2`, the response was 1.78% (inactive).
With `Cc1ccccc1CS(=O)(=O)CC1(O)CCN(C(=O)c2cccc(C(F)(F)F)c2)CC1` the figure was -0.64% (inactive); with `O=C(CNC(=O)c1ccccc1Br)NNC(=O)c1cccs1`, -0.51% (inactive).
With `CN(c1ccccn1)c1ncnc2[nH]ncc12` the figure was 15.2% (active); with `Cc1cccc(C(=O)Nc2ccc3c(c2)C(=O)N(CC(C)C)C3=O)c1`, -0.72% (inactive); with `O=C(COC(=O)CCCNC(=O)c1ccc(Cl)cc1)Nc1cc(Cl)ccc1Cl`, -2.06% (inactive).
Then `CCOc1nc(OCC)nc(-n2cc(-c3ccccc3)nn2)n1`, with 0.96% (inactive); and `CCCn1c(C(C)Nc2nc(-c3ccc(C)cc3)cs2)nc2cc(Cl)c(N3CCCCC3)cc21` (stereo not drawn), with -1.24% (inactive).
As for `Cc1nc2ccccc2c(=O)n1-c1ccc(NS(=O)(=O)c2ccc(F)cc2F)cc1`, the response is 15.7% (active).
Then `COc1ccc(OC)c(CNC(=O)CCc2nc(-c3cccs3)no2)c1`, with -0.51% (inactive); and `COc1cc(NC(=O)CSc2nnc3ccc(-c4ccncc4)nn23)cc(OC)c1`, with -1.89% (inactive); and `O=C1CC(c2ccccc2)C(=O)N2C(=O)CC(c3ccccc3)C(=O)N12` (stereo not drawn), with -1.7% (inactive).
Then `CCCc1nnc(NC(=O)c2cc(OC)cc(OC)c2)s1`, with 12.9% (active).
On to `OC(COc1ccccc1)CN1CCN(c2cccc(Cl)c2)CC1` (stereo not drawn), for which the response was -2.02% (inactive).
Regarding `CCCC[C@@H]1CN=C(N)N1CCc1cc(C(F)(F)F)cc(C(F)(F)F)c1`, the response was 14.3% (active).
Then `Cc1nn(Cc2ccccc2)c(C)c1NS(=O)(=O)c1ccccc1`, with 1.59% (inactive); and `COc1cccc(N2CCN(C(=O)Nc3ccc4c(c3)NC(=O)CO4)CC2)c1`, with 0.53% (inactive).
